Compounds with a hit are over-represented: about 3.7% of the library has one in this group of screens.
ANO1 block: inhibitors of mouse TMEM16A calcium-activated chloride channel | Q8BHY3 | HEK293 TMEM16A/YFP iodide influx fluorescence, ionomycin | normalized B-score (activity score, 25-100; higher = stronger inhibition) at 10 µM | 310,000 compounds, 1.2% hits | AID 588511;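 active = ratio plate-corrected score three or more library SD toward inhibition, starting fluorescence score within five deviations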;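 note: score derived from kinetic fluorescence span divided by baseline fluorescence per well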
Target sequence (Q8BHY3 whole entry, looked up): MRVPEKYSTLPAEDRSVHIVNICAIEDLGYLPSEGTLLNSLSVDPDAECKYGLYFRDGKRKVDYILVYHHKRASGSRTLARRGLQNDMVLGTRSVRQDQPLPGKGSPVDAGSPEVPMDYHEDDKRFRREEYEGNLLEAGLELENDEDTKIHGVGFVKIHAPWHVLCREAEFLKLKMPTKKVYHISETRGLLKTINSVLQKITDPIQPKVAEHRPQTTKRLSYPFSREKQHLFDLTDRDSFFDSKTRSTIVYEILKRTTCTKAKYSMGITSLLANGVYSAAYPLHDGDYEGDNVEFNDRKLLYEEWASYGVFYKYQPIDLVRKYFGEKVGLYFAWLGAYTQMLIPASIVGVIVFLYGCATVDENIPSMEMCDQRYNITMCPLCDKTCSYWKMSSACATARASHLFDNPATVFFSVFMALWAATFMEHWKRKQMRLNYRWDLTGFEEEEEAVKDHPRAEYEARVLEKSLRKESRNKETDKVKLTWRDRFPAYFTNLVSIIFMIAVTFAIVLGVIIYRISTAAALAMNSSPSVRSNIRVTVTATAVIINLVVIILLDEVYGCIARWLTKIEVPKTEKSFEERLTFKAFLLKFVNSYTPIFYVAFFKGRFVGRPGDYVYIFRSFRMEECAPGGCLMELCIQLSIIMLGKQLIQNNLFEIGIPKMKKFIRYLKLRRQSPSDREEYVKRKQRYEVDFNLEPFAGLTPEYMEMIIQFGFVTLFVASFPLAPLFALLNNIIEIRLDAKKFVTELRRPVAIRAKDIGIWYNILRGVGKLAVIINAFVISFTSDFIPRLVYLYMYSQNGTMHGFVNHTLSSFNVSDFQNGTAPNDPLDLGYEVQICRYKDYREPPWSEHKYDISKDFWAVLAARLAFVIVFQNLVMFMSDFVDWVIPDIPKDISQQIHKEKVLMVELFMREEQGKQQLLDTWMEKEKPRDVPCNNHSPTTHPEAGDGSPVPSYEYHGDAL
Kir21 inh: Kir2.1 (mouse) channel inhibition; AID 1672; P35561; HEK293-Kir2.1, FluxOR thallium flux fluorescence; hits give low values; 310,000 compounds, 0.85% hits; B-score at 10 µM;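 active = fluorescence ratio B-score at or below minus 3 SD of library scores, with starting-brightness B-score within 2 SD, cut at about -4.2 in these data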;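 note: channel flux triggered by added potassium and thallium sulfate stimulus; B-score of peak minus minimum fluorescence over baseline after thallium stimulus; more negative B-score means stronger Kir2.1 block with less thallium influx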
CHT block: inhibitors of human choline transporter CHT; CHT-expressing cells, membrane potential dye, choline response; hits give low values; 310,000 compounds, 0.86% hits; B-score at 10 µM;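 active = B-score over 3 SD under the library average, and starting fluorescence ratio not unusually high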;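 note: choline stimulus applied at its EC90 after an EC20 pre-addition; B-score computed on integrated fluorescence ratio after choline addition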
GPR7 antag: antagonists of human GPR7 (neuropeptides B/W receptor 1); GPR7-expressing cells, fluorescence antagonist assay; inhibition, % at 4.4 µM; 290,000 compounds, 1.1% hits; in the data active = inhibition above about 16%, passing the limit was not always enough;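 note: cells stimulated with the agonist NPW; 0% = agonist with vehicle and 100% = vehicle without agonist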
TMEM16A act: activators or potentiators of mouse TMEM16A chloride channel; Q8BHY3; AID 623877; B-score at 10 µM; HEK293 TMEM16A/YFP-H148Q/I152L, iodide quench fluorescence; hits give low values; 340,000 compounds, 0.3% hits;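 active = fluorescence-ratio B-score plate-corrected deviation score at least 3 library SD below zero, with starting fluorescence score within 5 deviations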;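 note: channel opened by trigger with iodide after compound preincubation; score built on the fluorescence ratio of max minus min over baseline; more negative score means more quench and so TMEM16A activation or potentiation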
CHT allo act: allosterically activates the human high affinity choline transporter; Q9GZV3; CHT-expressing cells, membrane potential dye, choline EC20; hits give high values; LV-AA mutant CHT in HEK293 cells; B-score at 10 µM; 310,000 compounds, 0.49% hits;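 active = initial fluorescence not abnormally high and integrated response B-score, plate-corrected, over 3 SD above library mean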
CHT activ conf: confirmation of human choline transporter (CHT) activators. shares compounds with CHT allo act. activation, % at 10 µM. CHT-expressing cells, membrane potential dye fluorescence (FDSS); % of choline EC20–EC90 response window; HEK293 expressing CHT LV-AA mutant; choline added at its EC20. 2,500 compounds, 91% hits;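 active = primary screen active, with duplicate mean activation above negative control mean plus 3 SD, cut at about 11% in these data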
HEK293 MP dye: activity in parental HEK293 cells lacking CHT; shares compounds with CHT allo act; membrane potential dye fluorescence (FDSS); measured after EC20 choline addition; ratio readout change at 10 µM, hits read low; 2,500 compounds, 62% hits; AID 623908;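 active = duplicate-averaged ratio beyond 3 SD from buffer wells, up or down, though filed actives are nearly all decreases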
Numbers without * were called inactive; i = inactive; · = not tested or not shown.

SMILES | ANO1 block | Kir21 inh | CHT block | GPR7 antag | TMEM16A act | CHT allo act | CHT activ conf | HEK293 MP dye
CN1CCN(CC(=O)Nc2ccc(S(=O)(=O)N(C)C)cc2)CC1 | i | 1.6 | i | 15 | i | i | · | ·
CCc1ccccc1NC(=O)CSc1nc2n[nH]c(C)c2c(=N)n1-c1ccc(OC)cc1 | · | · | · | -6 | i | · | · | ·
COc1ccc(C(=O)NNC(=O)c2ccccc2[N+](=O)[O-])cc1[N+](=O)[O-] | i | 0.9 | i | -5 | i | i | · | ·
O=C(N/N=C/C=C/c1cccc([N+](=O)[O-])c1)c1ccncc1 | i | 0.74 | i | -2 | i | 7.9* | 13* | i
O=[N+]([O-])c1ccc(OC(F)F)c(/C=N/n2cnnc2)c1 | i | -0.15 | i | 5 | i | i | 21* | -24*
Cc1sc2nc(CN3CCCC3)nc(N3CCN(C(=O)c4ccco4)CC3)c2c1C | i | -1.5 | i | -12 | i | 7.3* | 46* | -39*
Cc1c2c(n3c(nc4ccccc43)c1C#N)N(CCCN(C)C)CC2 | i | -2.9 | i | -4 | i | 7* | 44* | -66*
COc1ccc(NC(=O)c2ccc(Cn3cc(Cl)cn3)cc2)cc1 | i | -0.17 | i | -4 | i | i | · | ·
COCCNC(=O)c1c[nH]c2ccc(S(=O)(=O)N(C)c3ccc(C)c(C)c3)cc2c1=O | i | 0.01 | i | -14 | i | i | · | ·
C=CCOC(=O)c1cn(CC)c2nc(C)ccc2c1=O | i | 0.06 | i | -13 | i | 10* | 73* | -67*
Cc1ccc(OCC(=O)N/N=C2\CC(=O)CC(C)(C)C2)c(Br)c1 | i | 2.2 | i | -3 | i | i | · | ·
CC(C)Cn1c(N)c(C(=O)COC(=O)C2CC(=O)N(c3ccc4c(c3)OCCO4)C2)c(=O)n(C)c1=O (stereo unspecified) | i | -1.5 | i | · | i | i | · | ·
Nn1c(SCC(=O)Nc2ccc(N3CCOCC3)cc2)nnc1-c1cccc(F)c1 | · | · | · | · | i | · | · | ·
COC(=O)CCCC1=CC2=C(c3ccccc3)C(=O)C(C)(OC(=O)C3CCCC3)C(=O)C2=CN1C1CC1 (stereo unspecified) | i | -0.03 | i | · | i | 10* | 0 | i
CCC(C)n1c(=N)c(C#N)cc2c(=O)n3cccc(C)c3nc21 (stereo unspecified) | i | 0.2 | i | -2 | i | 7* | 41* | -53*
CCn1cc(Cl)c(C(=O)Nc2nc3ccccc3n2CCN2CCCCC2)n1 | i | -0.01 | i | -10 | i | 9.6* | 53* | -67*
COc1ccc(S(=O)(=O)N2CCOC2CNC(=O)C(=O)NCc2ccc3c(c2)OCO3)cc1 (stereo unspecified) | i | 0.56 | i | 2 | i | i | · | ·
Cc1nc(C)c(-c2csc(Nc3cccnc3)n2)s1 | i | -1.5 | i | -16 | i | i | 35* | -34*
CCN1CCc2c(sc(NC(=O)c3ccc(S(=O)(=O)N(C)CC4CCCO4)cc3)c2C(N)=O)C1 (stereo unspecified) | i | -0.34 | i | -17 | i | i | 69* | -38*
CC(=O)c1cccc([N+](=O)[O-])c1 | · | · | · | · | i | · | · | ·
NCCCC[C@H]1CN=C(N)N1CCC12CC3CC(CC(C3)C1)C2 | i | -0.85 | i | · | i | 8.5* | 54* | -58*
CCCCCNc1nc(NCCCO)c(C#N)c2c1CN(C)CC2 | i | 0.79 | i | -11 | i | i | 32* | -29*
COc1ccccc1CNc1nc2ccccc2n1CCN1CCCCC1 | i | -2.1 | i | 9 | i | 6.3* | 40* | -22*
Clc1ccccc1-c1nn2c(-c3ccccn3)nnc2s1 | i | -0.22 | i | -6 | i | i | 43* | -38*
Cc1cccc(OCc2n(CC(=O)OC3CC(C)CCC3C(C)C)c3ccccc3[n+]2C)c1 (stereo unspecified) | 100* | -13* | i | 61* | -6.2* | 9.3* | 41* | i
SMILES | ANO1 block | Kir21 inh | CHT block | GPR7 antag | TMEM16A act | CHT allo act | CHT activ conf | HEK293 MP dye
COc1cc(/C=C/C(=O)NC(C)CCc2ccccc2)cc(OC)c1OC (stereo unspecified) | i | 0.57 | i | -14 | i | i | 0 | i
CCOC(=O)C1=C(C)N(CCCCCC(=O)O)C(=O)NC1c1ccc(Cl)cc1 (stereo unspecified) | i | 0.84 | i | -14 | i | i | · | ·
Cc1nc(C(F)(F)F)c(C(=O)O)cc1-c1nc(-c2ccccc2)cs1 | i | 0.22 | i | 5 | i | i | · | ·
CN(CCCC(=O)N1CCN(c2ncccn2)CC1)S(=O)(=O)c1ccc(F)cc1 | · | · | · | · | i | · | · | ·
Cc1ccc(S(=O)(=O)N2CCCC2C(=O)OCC(=O)Nc2ccc3c(c2)OCO3)cc1 (stereo unspecified) | i | 0 | i | 13 | i | i | · | ·
CCN(CC)C(=O)C1CCN(Cc2cn(C)nc2-c2ccc(Oc3ccccc3)cc2)CC1 | i | -0.97 | i | 12 | i | i | 1 | i
CC(C)C(=O)N1CCN(c2cc(N3CCN(C)CC3)c(F)cc2[N+](=O)[O-])CC1 | i | -1.4 | i | -8 | i | 7.9* | 45* | -49*
O=C(NCc1cccnc1)c1ccc(Br)o1 | i | 1.5 | i | · | i | i | · | ·
CC(C)Cn1c(/C=C/c2ccccc2)nc2ccccc21 | i | -0.6 | i | -11 | i | i | 23* | i
Cc1ccc(-c2nc3ncccn3c2Nc2ccccc2C)o1 | i | -1.6 | i | 16 | i | i | 40* | -43*
NC(N)=NC(=O)c1nc(Cl)c(N2CCCCCC2)nc1N | i | · | i | · | i | i | 42* | -22*
COC(=O)[C@H](Cc1ccccc1)NC(=O)NCc1ccc(C)cc1 | i | -3 | i | 3 | i | i | · | ·
COc1ccc(/C=C/c2ccc3ccccc3[n+]2C)cc1OC | i | -1.3 | i | -5 | i | i | · | ·
CC(C)CCNC(=O)C(CC(C)C)N(Cc1ccc2c(c1)OCO2)C(=O)c1snc(C(N)=O)c1N (stereo unspecified) | i | 0.07 | i | -5 | i | i | · | ·

Assay outcomes from PubChem.
